PubChem BioAssay (Tox21)
Where “and” joins values, the source holds several entries; their conditions need not be identical. Identical values can stand only once. Inconclusive results are not listed. The source holds several records for some structures; these can differ, active in one and inactive in another. Calls of active or inactive are those of the source. The call rests on the fitted dose curve; in most records, active means well fitted inhibition curve with a large enough effect in the repeat runs; inconclusive means weak or mixed curves; inactive means no such curve, though single readings can be large or run the other way.

The compounds below were run against Aromatase (Homo sapiens) (UniProt P11511) (assay: qHTS assay to identify aromatase inhibitors (AID 743083; further: nearly all actives have a fitted effect of over 55% in size)). Details: MCF-7 aro ERE, testosterone-driven ERE luciferase, 24 h; series mostly up to 70.3 µM; activity, negative = inhibition: at the top concentration.
Chain of Aromatase (Homo sapiens) (P11511 whole entry, looked up): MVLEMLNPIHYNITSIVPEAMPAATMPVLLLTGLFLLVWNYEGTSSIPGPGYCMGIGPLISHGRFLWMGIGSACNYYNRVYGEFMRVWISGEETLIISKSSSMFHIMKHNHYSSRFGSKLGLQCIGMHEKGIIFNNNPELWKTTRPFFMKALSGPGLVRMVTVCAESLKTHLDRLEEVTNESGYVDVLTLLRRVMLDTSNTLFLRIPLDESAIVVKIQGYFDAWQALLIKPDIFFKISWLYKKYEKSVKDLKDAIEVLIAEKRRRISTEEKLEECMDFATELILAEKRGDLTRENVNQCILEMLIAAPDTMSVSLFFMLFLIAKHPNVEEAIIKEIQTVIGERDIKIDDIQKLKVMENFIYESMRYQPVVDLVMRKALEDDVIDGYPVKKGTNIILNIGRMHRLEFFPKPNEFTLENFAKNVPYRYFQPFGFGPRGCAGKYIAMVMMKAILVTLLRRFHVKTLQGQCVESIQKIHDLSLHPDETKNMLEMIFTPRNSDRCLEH
On the % scale 0 is the no-effect control and ±100 the full control effect; potency means the concentration at half of the fitted maximal effect.

Row | SMILES | activity, negative = inhibition | Potency
1 | NC12CC3CC(CC(C3)C1)C2 | -0.97% (inactive) | –
2 | CCCCCCCCCCCCCC[P+](CCCC)(CCCC)CCCC | – | 7.65 µM (active) and 6.11 µM (active)
3 | O=C1OC2(c3ccc(O)cc3Oc3cc(O)ccc32)c2ccccc21 | – | inactive
4 | Nc1cc(S(=O)(=O)O)cc2cc(S(=O)(=O)O)cc(O)c12 | – | inactive
5 | O=C(O)c1cc(Cl)cc(Cl)c1 | 14.8% (inactive) | –
6 | Oc1c(Cl)cc(Cl)cc1Sc1cc(Cl)cc(Cl)c1O | – | 21.1 µM (active) and 15.4 µM (active) and 17.5 µM (active)
7 | N[C@@H]1CONC1=O | 25.5% (inactive) | –
8 | Nc1ccc2cc3ccccc3cc2c1 | – | inactive
9 | Cc1c(O)cccc1C(=O)N[C@@H](CSc1ccccc1)[C@H](O)CN1C[C@H]2CCCC[C@H]2C[C@H]1C(=O)NC(C)(C)C | – | 26.6 µM (active) and 23.7 µM (active)
10 | CCCCC(CC)COC(=O)CC(C(=O)OCC(CC)CCCC)S(=O)(=O)O (stereo unspecified) | -12.6% (inactive) | –
11 | CC(=O)O[C@]1(C(C)=O)CC[C@H]2[C@@H]3C[C@H](C)C4=CC(=O)CC[C@]4(C)[C@H]3CC[C@@]21C | – | inactive
12 | C/C=C/c1ccc(OCC)c(O)c1 | -3.3% (inactive) | –
13 | CCN(CC)C(=S)SSC(=S)N(CC)CC | – | 168 nM (active) and 68.6 nM (active) and 55.8 nM (active)
14 | CC(C)CCOCc1ccccc1 | 15.6% (inactive) | –
15 | CC(=O)Nc1ccc(C(=O)CCl)cc1 | -4.07% [at 95 µM] (inactive) | –
16 | O=Cc1ccc(Cl)cc1 | 27.3% (inactive) | –
17 | CCCN[C@H]1CCc2nc(N)sc2C1 | – | inactive
18 | O | – | inactive

Row | SMILES | activity, negative = inhibition | Potency
19 | COC(c1ccccc1)(c1ccccc1)[C@H](Oc1nc(C)cc(C)n1)C(=O)O | -10.3% (inactive) | –
20 | CCC[C@H](N[C@@H](C)C(=O)N1[C@H](C(=O)O)C[C@@H]2CCCC[C@@H]21)C(=O)OCC | 9.6% (inactive) | –
21 | CCc1cc(C(C)(C)C)c(O)c(C(C)(C)C)c1 | – | inactive
22 | CC(C)(C)NCC(O)c1cc(O)cc(O)c1 (stereo unspecified) | 2.52% (inactive) | –
23 | c1ccc2c(c1)-c1cccc3c1c-2cc1ccccc13 | – | inactive
24 | CC1COc2c(N3CCN(C)CC3)c(F)cc3c(=O)c(C(=O)O)cn1c23 (stereo unspecified) | -2.15% (inactive) | –
25 | NC(N)=NC(=O)Cc1c(Cl)cccc1Cl | -1.45% (inactive) | –
26 | Nc1ccc(O)cc1 | – | inactive and 31.8 µM (active)
27 | C1COC(NC(C2CC2)C2CC2)=N1 | 9.19% (inactive) | –
28 | CCN(CC)c1ccc2c(C)cc(=O)oc2c1 | – | inactive
29 | CC[C@@H](N)CO | 11.9% [at 95 µM] (inactive) | –
30 | CC(COc1ccccc1)N(CCCl)Cc1ccccc1 (stereo unspecified) | -0.312% (inactive) | –
31 | CCCOC(=O)c1cc(O)c(O)c(O)c1 | -10.5% (inactive) | –
32 | CC(=O)CC(=O)Nc1ccc2[nH]c(=O)[nH]c2c1 | 24.6% (inactive) | –
33 | CC(C)(C)NC(=O)[C@@H]1CN(Cc2cccnc2)CCN1C[C@@H](O)C[C@@H](Cc1ccccc1)C(=O)N[C@H]1c2ccccc2C[C@H]1O | – | 29.8 µM (active) and inactive
34 | C[N+]1([O-])CCOCC1 | 11.6% (inactive) | –
35 | NC(=Nc1ccccc1)Nc1ccccc1 | – | 21.1 µM (active)
36 | OCCN1CCNCC1 | – | inactive
